From PubChem
tim23-1 inh: inhibits growth of tim23-1 mutant yeast. S. cerevisiae tim23-1 growth, BacTiter-Glo luminescence, 24 h. inhibition, % at 20 µM. 330,000 tested, 1.3% active;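 active = growth inhibition of the mutant yeast at or above 50%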;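 also: temperature-sensitive mutant grown at 25 °C; plate controls were DMSO-treated mutant yeast for no effect and medium wells lacking yeast for full effect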
NLRP3 yeast inh: inhibitors of NALP3 inflammasome in yeast. AID 2825. 330,000 tested, 0.39% active. inhibition, % at 10 µM. Yeast reconstituted NLRP3/ASC/caspase-1, beta-gal luminescence, 24 h;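 active = inhibition of 50% or more; inactive = inhibition below 50%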;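 also: plate controls were induced DMSO wells for no effect and uninduced yeast grown without galactose for full effect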
TIM10 inh: growth inhibitors of TIM10 yeast strain | S. cerevisiae TIM10 strain growth, BacTiter-Glo luminescence, 24 h | inhibition, % at 10 µM | 330,000 tested, 1.4% active;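 active = inhibition of 40% or more at the single tested concentration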;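 also: wild-type TIM10 isogenic control strain grown at permissive 25 °C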
PfHsp90 set2: inhibits growth of yeast expressing Plasmodium falciparum Hsp90 | 310,000 tested, 0.32% active | S. cerevisiae expressing PfHsp90, BacTiter-Glo ATP, 48 h; yeast lacking PDR1 and PDR3 efflux regulators | inhibition, % at 9.4 µM;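 active = every replicate shows inhibition above about 80%, whatever the replicate mean, limit read from the data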;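 also: 0% = DMSO neutral controls and 100% = 20 µM radicicol positive controls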
tim10-1 inh: tim10-1 yeast growth inhibition | S. cerevisiae tim10-1 ts strain growth, BacTiter-Glo, 24 h | inhibition, % at 20 µM | 330,000 tested, 2.2% active | AID 463190;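 active = inhibition of at least 40%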;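 also: mutant grown at 25 °C; 0% = DMSO wells with yeast and 100% = wells holding no yeast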
NALP1 yeast inh: NALP1 inhibition. S. cerevisiae NALP1/ASC/caspase-1 growth, X-gal OD620, 72 h. inhibition, % at 10 µM. 280,000 tested, 0.61% active. AID 2071; in the data active = inhibition mostly above about 24%, no sharp cut-off; inactive = mostly below about 32%
tim10-1 confirm: tim10-1 yeast growth inhibition, confirmed. shares compounds with tim10-1 inh. S. cerevisiae tim10-1 ts strain growth, BacTiter-Glo, 24 h. inhibition, % at 20 µM. 7,400 tested, 56% active;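 active = inhibition of yeast growth at or above a set limit in either of two repeat tests at 20 µM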;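 also: tim10-1 mutant grown at permissive 25 °C to find synthetic lethal compounds; 0% = DMSO yeast wells and 100% = medium wells without yeast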
TIM10 conf: TIM10 yeast growth inhibition, confirmed. inhibition, % at 10 µM. S. cerevisiae tim10 strain growth, BacTiter-Glo luminescence, 24 h. 4,600 tested, 63% active. shares compounds with TIM10 inh. AID 463215;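 active = inhibition of yeast growth at or above a set limit in either of two replicates at 10 µM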;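 also: this counterscreen used the strain with wild-type TIM10; 0% = yeast with DMSO and 100% = medium wells lacking yeast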
Numbers without * were called inactive; ? = inconclusive; · = no result given. Only some compounds are listed: those with a hit (about 4.2% of all), similar ones and a draw of the others.

SMILES	tim23-1 inh	NLRP3 yeast inh	TIM10 inh	PfHsp90 set2	tim10-1 inh	NALP1 yeast inh	tim10-1 confirm	others
Cc1cccc(NC(=S)NNC(=O)c2cc3c(s2)CCC(C)C3)c1C (centres undefined)	30.0	-4.8	50.6*	-13.6	58.7*	-8.5	39.4*	TIM10 conf=32.2*
CCn1nc(C)c(C(=O)Nc2cc(Oc3cc(C)cc(C)c3)cc([N+](=O)[O-])c2)c1C	42.4	-15.8	34.7	28.5	42.7*	21.1	38.8*
CN1CCN(C(=S)c2cn(Cc3ccc(F)cc3)c3ccccc23)CC1	18.3	21.3	-2.3	13.7	3.4	1.4	·
CN1CCN(C(=O)CCN2C(=O)/C(=C/c3ccccc3Cl)SC2=S)CC1	40.4	12.7	43.5*	9.9	44.1*	7.3	23.8	TIM10 conf=28.1
CCc1ccc(C2CC(c3ccc(Cl)cc3)=NNC2=O)cc1 (centres undefined)	31.9	19.4	8.6	·	30.8	4.3	·
CCOC(=O)c1ccc(NC(=O)CC2C(=O)OCCN2CC)cc1 (centres undefined)	36.9	12.9	43.7*	108.5*	68.4*	31.6	58.8*	TIM10 conf=57.9*
CCOc1ccc(NC(=O)c2c(NC(=O)CNCCN3CCOCC3)sc3c2CCC3)cc1	4.3	-5.3	10.6	-0.6	22.9	0.1	·
CCCN(CCC)C1CC(=O)N(Cc2ccccc2)C1=O (centres undefined)	34.2	13.9	41.5*	?	53.3*	26.2	47.1*	TIM10 conf=38.6*
CCCn1nc(C(=O)NNC(=O)Cc2ccc(S(=O)(=O)N3CCOCC3)s2)c2ccccc2c1=O	-6.5	-2.4	1.6	1.5	9.5	·	·
Cc1ccc(NC(=O)CSC2=Nc3ccccc3C3CC=NN23)c(C)c1 (centres undefined)	25.4	4.0	17.2	-28.9	44.2*	46.9	8.9
O=C1C(=O)c2c(ccc3ccccc23)-c2ccccc21	·	·	·	-19.4	·	·	·
CCN1C(=O)C2(C(C#N)=C(N)Oc3c2c(C)nn3-c2ccccc2)c2ccccc21 (centres undefined)	39.1	0.3	33.3	·	64.5*	11.3	62.5*
S=c1[nH]nc(CSc2nc3ccccc3s2)n1C1CCCCC1	30.7	38.2	49.4*	-93.0	47.4*	-11.8	42.5*	TIM10 conf=1.6
Cn1ccnc1C(=O)c1ccc(S(=O)(=O)N2CCCC2)cc1	4.4	18.1	12.9	13.1	0.6	-13.5	·
CC(C)CN(C(=O)c1nn(C)c(=O)c2ccccc12)c1nc2ccccc2s1	20.1	-2.5	20.6	-0.8	3.2	0.3	·
COCn1c(=O)c2c(nc(SC3=NCCS3)n2Cc2ccccc2C)n(COC)c1=O	39.6	2.3	42.8*	-66.9	47.1*	17.6	19.4	TIM10 conf=35.0*
COCCN(C(=O)CCC(=O)Nc1nccs1)C(C(=O)NCCC(C)C)c1ccc(OC)cc1 (centres undefined)	5.5	11.4	0.3	-8.9	5.8	-8.1	·
O=C(NC(=S)N(Cc1ccccc1)Cc1ccccc1)c1ccccc1F	32.2	34.1	58.6*	-23.1	50.0*	9.3	38.0*	TIM10 conf=43.6*
Cc1ccc2c(c1C)C(=O)C(=O)N2	·	·	·	-6.0	·	·	·
NC(=O)CN1CCN(c2nc(-c3ccc(F)cc3)cs2)CC1	3.1	7.9	1.3	19.0	17.8	-4.1	·
Cc1cccc(NC(=S)NC(C)(C)CC(C)(C)C)c1	29.6	19.9	36.2	-24.2	27.4	25.6	·
O=C(COC(=O)C12CC3CC(CC(C3)C1)C2)NC12CC3CC(CC(C3)C1)C2	28.0	18.7	38.0	1.5	41.0*	0.9	38.8*
O=C1c2cccc3c([N+](=O)[O-])ccc(c23)C(=O)N1c1nccs1	38.3	-1.2	68.5*	·	84.4*	1.9	72.8*	TIM10 conf=95.7*
COc1ccccc1C(=O)Nc1c(C)cc(Br)cc1C	45.7	33.0	18.0	1.8	36.2	-29.0	·
Cn1c2c(c3ccccc31)CCN(CCCCN1CCN(c3ccccc3)CC1)C2=O	·	·	·	-4.7	·	·	·
SMILES	tim23-1 inh	NLRP3 yeast inh	TIM10 inh	PfHsp90 set2	tim10-1 inh	NALP1 yeast inh	tim10-1 confirm	others
O=c1c2ccccc2oc2cc(NCCCN3CCOCC3)ccc12	5.6	16.8	-3.0	·	41.3*	-4.6	7.1
Cc1ccc2nc(/C(C#N)=C\c3ccc([N+](=O)[O-])o3)[nH]c2c1	28.7	-15.2	83.9*	104.5*	17.3	52.0*	·	TIM10 conf=95.2*
CCN(CC)c1ncn(Cc2c(Cl)cccc2Cl)c2ncnc1-2	39.1	11.2	9.3	-21.0	41.8*	9.9	35.6*
O=C(Nc1cc(Cl)ccc1N1CCOCC1)C1=COCCO1	20.7	8.0	-0.6	11.1	23.4	·	·
CCC(=O)c1ccc(OCC(=O)OCC(=O)N2c3ccccc3CC2C)cc1 (centres undefined)	40.1	10.3	-1.8	8.4	40.8*	·	35.2*
Cc1ccc(-c2nn(-c3ccccc3)c3[nH]c(=O)c(CNCc4ccccc4)cc23)cc1	47.3	25.1	43.3*	11.2	52.5*	11.4	46.8*	TIM10 conf=42.1*
OCc1nc2c(ccc3ccccc32)[nH]1	7.4	16.1	-15.0	6.8	11.7	5.3	·
O=C1C(NS(=O)(=O)c2cccs2)=C(N2CCOCC2)C(=O)c2ccccc21	23.4	-5.5	12.4	7.3	18.8	2.8	·
COc1ccc(N2CCN(C(=O)COC(=O)CCOc3cc(C)ccc3C)CC2)cc1	17.0	19.3	18.9	·	34.0	·	·
COc1ccc(Cl)cc1NC(=O)CSc1nnc(Cc2ccc(C)cc2)c(=O)[nH]1	14.0	3.3	2.9	-2.2	9.3	·	·
CCOc1ccc(N2C(=O)/C(=C\c3ccccc3OC)S(=O)(=O)C2c2cccc([N+](=O)[O-])c2)cc1 (centres undefined)	33.9	11.7	16.1	109.7*	45.0*	13.8	41.4*
Cc1ccc(Oc2ccccc2NC(=O)C2=COCCO2)cc1	23.7	21.6	5.3	9.2	13.6	·	·
O=C(Nc1nc2ccc(Cl)cc2s1)C1CC1	32.7	-11.5	45.9*	-18.4	40.6*	·	42.8*	TIM10 conf=46.2*
c1ccc2c(c1)OCC(c1nnc3sc(-c4ccc5c(c4)OCO5)nn13)O2 (centres undefined)	26.9	-30.0	47.8*	-52.6	42.1*	8.4	27.6	TIM10 conf=12.6
Cc1ccc(OC(=O)c2ccc(C)c([N+](=O)[O-])c2)cn1	7.2	19.1	-1.4	9.6	8.1	-1.5	·
Cc1cc(C)n(-c2ccc(S(=O)(=O)N3CCOCC3)cc2[N+](=O)[O-])n1	11.8	2.9	-11.0	-13.7	3.9	11.8	·
COc1cccc(C(=O)Nc2ccccc2N2CCCC2)c1	22.4	10.4	8.0	3.3	14.2	0.2	·
COc1cccc(C(=O)Nc2ccc(NC(C)=O)cc2)c1	0.7	-4.4	-17.7	11.0	4.9	11.8	·
CCOc1cc(/C=C/C(=O)c2ccc(C)cc2)ccc1OCC(=O)N(C)C	43.0	9.9	45.2*	-30.4	49.5*	24.6	35.4*	TIM10 conf=-27.2
CCCCc1ccc(NC(=S)N2CCN(C(=O)c3ccco3)CC2)cc1	36.2	16.8	25.1	15.9	42.7*	2.6	24.2
O=C(COc1ccc2ccccc2c1)Nc1ccc(S(=O)(=O)N2CCCCCC2)cc1	13.9	1.4	45.7*	-10.7	41.4*	-55.4	36.7*	TIM10 conf=-11.0
